# Experimental data published in PubChem BioAssay.
# Activity calls are given as the source filed them.
# Legend:
# [1] = compound effects on lung adenocarcinoma cell viability – A549, calcein-AM fluorescence, 48 h, basal, profiling panel (AID 1162); details: higher = more signal
# [2] = compound effects on differentiated 3T3-L1 adipocyte viability – cell-based, 3T3-L1 adipocytes, calcein-AM fluorescence, 48 h, basal, profiling panel (AID 1163); details: 3T3-L1 adipocytes viability, higher = more signal
# [3] = compound effects on hepatocellular carcinoma cell viability – HepG2, calcein-AM fluorescence, 48 h, basal, profiling panel (AID 1164); details: higher = more signal
# [4] = compound effects on multiple myeloma cell viability – MM1S, calcein-AM fluorescence, 48 h, basal, profiling panel (AID 1165); details: higher = more signal;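 also: viability of MM1S multiple myeloma cells under basal unstimulated conditions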
# [5] = calcein-AM signal in unstimulated myeloma cells – cell-based, calcein-AM fluorescence, 48 h, PK04 Diversity Set, profiling panel (AID 1166); details: RPMI8226 myeloma viability, higher = more signal;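 also: cells grown under basal conditions without added stimulus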
# [6] = JC-1 mitochondrial signal, unstimulated HepG2 cells – cell-based, JC-1 fluorescence, 24 h, 100 nL compound, profiling panel (AID 1167); details: HepG2 mitochondrial potential, higher = more signal
# [7] = JC-1 mitochondrial signal, unstimulated adipocytes – cell-based, JC-1 fluorescence, 3T3-L1 adipocytes, 24 h, 100 nL compound, profiling panel (AID 1168); details: JC-1 mitochondrial fluorescence, higher = more signal, called active from +8 up or from −8 down
# [8] = JC-1 mitochondrial signal, unstimulated myeloma cells – cell-based, JC-1 fluorescence, RPMI8226, 24 h, 100 nL compound, profiling panel (AID 1169); details: JC-1 mitochondrial potential fluorescence, higher = more signal
# [9] = JC-1 mitochondrial signal, unstimulated MM1S myeloma – cell-based, JC-1 fluorescence, 24 h, 100 nL compound, profiling panel (AID 1170); details: MM1S mitochondrial potential, higher = more signal
# [10] = resazurin metabolic signal in A549 cells – cell-based, resazurin fluorescence, 24 h, PK04 Diversity Set, profiling panel (AID 1171); details: A549 viability, higher = more signal, called active from +8 up or from −8 down
# Also: test concentration not given here.
Structure (SMILES),z-score [1],z-score [2],z-score [3],z-score [4],z-score [5],z-score [6],z-score [7],z-score [8],z-score [9],z-score [10]
Cc1cc(C)c(C(O)C2C=CC3C(=O)N(C)C(=O)C3N2N2CCCCC2)c(C)c1 (stereo not given),-0.905,-0.878,-0.863,-0.225,-1.11,-1.74,-0.721 (inactive),0.935,0.173,0.406 (inactive)
O=C1O[C@H](c2ccccc2)[C@H](c2ccccc2)N2[C@H]1[C@@H](C(=O)NC[C@H](O)c1ccccc1)[C@]1(C(=O)Nc3ccc(C#CC4=CCCCC4)cc31)[C@H]2c1ccc(OCCO)cc1,0.0545,-0.405,-0.674,-1.24,-2.29,-2.36,1.27 (inactive),-1.34,-1.52,-0.527 (inactive)
C=C(C)[C@@H]1CC=C(C(O)C2C=CC3C(=O)NC(=O)C3N2Nc2ccccn2)CC1 (stereo not given in full),-0.592,-1.11,-0.914,0.0217,-0.97,-1.66,0.344 (inactive),0.921,-0.0607,-0.981 (inactive)
COCCOC(=O)N1C(=O)[C@@]2(c3cc(C#CC4=CCCCC4)ccc31)[C@H](C(=O)NC[C@H](O)c1ccccc1)[C@H]1C(=O)O[C@H](c3ccccc3)[C@H](c3ccccc3)N1[C@@H]2c1ccccc1OCCO,-1.03,-0.383,-3.29,-3.21,-4.04,-1.46,2.6 (inactive),-0.804,-1.67,-1.43 (inactive)
CN1C2C=C(c3ccc(CO)cc3)C(C3C(=O)N(C(N)=O)C(=O)C32)C1c1cccs1 (stereo not given),0.555,1.64,-0.542,0.31,1.07,0.171,0.497 (inactive),-0.21,0.491,0.567 (inactive)
COC(=O)C1=CC(c2ccc(CO)cc2)=CC(C2CC2)N(Cc2sc3ccccc3c2Cl)C=C1C(=O)OC (stereo not given),-0.905,1.77,-0.651,-2.62,-4.22,1.72,0.982 (inactive),-0.804,-0.969,-1.3 (inactive)
C=CCc1cccc([C@H]2N[C@H](C(=O)O)CC[C@@H]2C)c1,0.382,0.624,-0.484,-0.543,0.665,0.489,-0.0728 (inactive),0.602,0.345,0.553 (inactive)
CO[C@@H]1COC(=O)[C@H](C)NC(=O)CC=C[C@@H](C)[C@H](OC)COC(=O)[C@H](C)NC(=O)CC=C[C@H]1C,1.2,-0.0006,1.01,0.419,0.973,0.51,1.44 (inactive),-1.04,1.95,0.787 (inactive)
O=C1OCCC/C=C\[C@H]2OC34C=CCN(CCN5CCOCC5)C(=O)[C@H]3N(CCCCCO)C(=O)[C@@H]4C12 (stereo not given in full),0.739,0.216,-0.123,1.1,-0.0521,-1.04,0.348 (inactive),0.329,-0.102,-0.254 (inactive)
CC(C)C[C@@H]1NC(=O)[C@H](CC(C)C)NC(=O)[C@@]23C(=O)N[C@@H](Cc4ccccc4)C2[C@H](C)[C@@]2(C)O[C@H]2C3/C=C/CC/C=C/CNC1=O (stereo not given in full),-0.422,1.31,-0.766,-1.66,-2.04,2.33,-0.141 (inactive),-0.366,0.19,1 (inactive)
CSCC[C@@H]1NC(=O)CC=C[C@@H](C)COC(=O)[C@H](CCSC)NC(=O)CC=C[C@@H](C)COC1=O,0.364,1.7,0.0574,0.0493,0.0542,0.79,0.647 (inactive),0.508,0.388,0.376 (inactive)
COC(=O)C1=CC(c2ccc(CO)cc2)=CC(c2cccs2)N(Cc2cccc(OC(F)(F)F)c2)C=C1C(=O)OC (stereo not given),-0.425,0.531,-0.282,-1.63,-2.08,-0.908,-1.25 (inactive),-0.838,-0.459,-0.0711 (inactive)
COc1ccc([Si](C)(C)[C@H]2[C@H](CC(=O)N3Cc4ccccc4C[C@H]3CO)O[C@@]3(C(=O)N(Cc4cccc(N5CCOC5=O)c4)c4ccccc43)[C@@H]2C)cc1,0.443,0.373,-0.632,-0.913,-0.727,1.31,0.405 (inactive),-1.1,-0.223,-0.399 (inactive)
C[C@]1(C(=O)NCCN2CCOCC2)c2ccccc2C(=O)N(Cc2ccccc2)[C@H]1c1ccc(CO)cc1,0.665,-0.337,-0.289,0.763,-1.71,1.58,-0.782 (inactive),-0.0116,-0.225,0.583 (inactive)
